# Values without a mark were called inactive. Records with an inconclusive call do not appear. Active and inactive are the calls of the source. Unless noted, calls follow the shape of the dose curve; as a rule, active = well fitted curve in either direction with a large enough effect (not every such curve was filed as active); inconclusive = small, poorly fitted or top-dose-only effect, or another doubt; inactive = flat fitted curve, though single readings scatter.
# How the values were obtained:
# [1] = AP1 Signaling Pathway (AID 357); settings: ME-180 AP-1-bla reporter, EGF-induced, beta-lactamase ratio, 5 h; at 17.2 µM (top of the series) unless noted;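 also: ME-180 reporter cells stimulated with EGF at its EC50 level; % is scaled to controls: 0 for no effect and ±100 for the full control effect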
# Outline: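 Titration-series screen for positive or negative modulators of EC50 EGF-induced signaling in ME-180 cells carrying an AP-1-driven beta-lactamase reporter. After 5 hours at 37 degrees Celsius, CCF4 460nm/530nm emission ratio gave %Activity; AC50 values derived.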
# [2] = Stat Signaling Pathway (AID 446); settings: ME-180 SIE beta-lactamase reporter, IL-6 stimulated, 5 h; at 17.2 µM (top of the series) unless noted;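 also: ME-180 cervical cancer cells given 40 pM IL-6 alongside compound; SIE-controlled beta-lactamase reporter measured as 460/530 nm FRET emission ratio; % is scaled to controls: 0 for no effect and ±100 for the full control effect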
# Outline: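 Normalization used AC90 stimulation (300 pM IL-6) and AC90 inhibition (125 nM pan-JAK inhibitor at 40 pM IL-6). The underlying signal is SIE-driven beta-lactamase in ME-180 cells after 5 h IL-6 exposure with compound.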
# [3] = molecular target: Glucocorticoid receptor (Homo sapiens) (UniProt P04150); assay: GR-GFP Redistribution (AID 450;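 active = compounds whose dose series gives a full or clear partial fitted curve of increased nuclear translocation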; also: potency is read from the fitted curve at half-maximal effect)
# [4] = qHTS Assay for Identification of Small Molecule Agonists for Hypoxia Response Element Signaling Pathway (AID 914; active = well fitted activation curve with a large enough effect in the signal ratio, with a control signal flat, not every such curve was filed as active; the % refers to the signal ratio; also: potency is read from the fitted curve at half-maximal effect; as to activation: % of control where 0% means no effect); settings: ME-180 (cervical carcinoma) HRE-bla reporter, beta-lactamase ratio, CoCl2, 17 h; activation: active compounds read high
# Outline: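 HRE-bla ME-180 assay for agonist-like enhancement of an EC50 CoCl2 stimulus: 17 h at 37 degrees Celsius, CCF4 for 2.5 h, ratiometric 460/530 nm signal converted to %Activity and fitted to AC50.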
# [5] = molecular target: Glucocorticoid receptor (Homo sapiens) (UniProt P04150); assay: GR-EFC Redistribution (AID 451; calls by dose curve; also: potency is read from the fitted curve at half-maximal effect); settings: CHO-K1 GR-EFC translocation, beta-gal luminescence, 2 h
# Outline: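 Translocation of GR-ED fusion to nuclear EA restores b-gal, read by luminescence after 1 h room-temperature detection. Engineered CHO-K1 biosensor cells, 1,000/well, exposed 2 h at 37 C to titrations up to 46 uM final.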
# [6] = molecular target: 3',5'-cyclic-AMP phosphodiesterase 4B (Homo sapiens) (UniProt Q07343); assay: qHTS Assay for Inhibitors of PDE-IV (AID 607; active = well fitted activation curve with a large enough effect in the main read-out, with a control signal flat, not every such curve was filed as active; also: % of control where 0% means no effect)
# Outline: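 HEK293 ACTOne cells with CNG channel (1000/well), endogenous PDE4; membrane potential dye, compounds up to 22.9 uM final. Fluorescence Ex 535/Em 590; RO 20-1724 (100 uM final) as reference.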
# [7] = qHTS Assay for Identification of Small Molecule Agonists for Thrombopoietin (TPO) Signaling Pathway (AID 917; active = well fitted curve in the direction sought with a large enough effect; an effect the other way counts as inactive or inconclusive; also: % is scaled to controls: 0 for no effect and ±100 for the full control effect)
# Outline: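 Ba/F3 (mouse) + hTPO receptor + GpIIb-promoter luciferase; IL-3 withdrawn overnight; compound + 26 pM TPO (EC50), 24 hrs, 37 C, 5% CO2; Steadylite luminescence, 10 min RT.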
# [8] = molecular target: Muscarinic acetylcholine receptor M1 (Rattus norvegicus) (UniProt P08482); assay: qHTS Assay for Antagonists of Acetylcholine Muscarinic M1 Receptor: Kinetic Measurement of Intracellular Calcium Response (AID 943; active = well fitted curve in the direction sought with a large enough effect; an effect the other way counts as inactive or inconclusive;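 also: Fluo-4 calcium signal as peak divided by basal fluorescence over 4 min; nearly all actives have a fitted effect of over 75% in size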)
# Outline: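 Quantitative HTS in CHO-M1 (rat receptor) cells: 10 min compound exposure ahead of 100 nM carbachol, Fluo-4 fluorescence followed 4 min, value expressed as peak-to-basal ratio.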
# [9] = molecular target: Pyruvate kinase (Leishmania mexicana) (UniProt Q27686); assay: qHTS Validation Assay for Inhibitors of Leishmania Mexicana Pyruvate Kinase (AID 945; active = well fitted curve in the direction sought with a large enough effect; an effect the other way counts as inactive or inconclusive;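 also: 0% = DMSO only neutral control wells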)
# Outline: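 Eight-point qHTS titrations; enzyme 0.2 nM LmPYK (E451W mutant); substrates 0.5 mM PEP, 0.1 mM ADP; 7 mM MgCl2; 1 h room temperature; PKLight luminescence normalized to neutral control.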
# [10] = molecular target: Pyruvate kinase PKM (Homo sapiens) (UniProt P14618); assay: qHTS Assay for Activators of Human Muscle Pyruvate Kinase (AID 954; active = well fitted curve in the direction sought with a large enough effect, not every such curve was filed as active;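 also: 0% = uninhibited enzyme and -100% = no enzyme or full thiadiazolimine inhibition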)
# Outline: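 Compound pinned into substrate mix (0.5 mM PEP, 0.1 mM ADP), then 0.1 nM PKM2 added; 1 h, RT. Stop/detection luciferase reagent added, luminescence read. Normalized to no-inhibition and no-enzyme or reference-inhibitor controls.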
# [11] = molecular target: Alpha-galactosidase A (Homo sapiens) (UniProt P06280); assay: Counterscreen for Glucocerebrosidase Inhibitors: qHTS Assay for Human alpha-Galactosidase at pH 4.5 (AID 992; active = well fitted curve in the direction sought with a large enough effect; an effect the other way counts as inactive or inconclusive; also: 0% is about no effect)
# Outline: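 Steps: enzyme (2 nM final), then compound across 0.7 nM to 77 uM, then 80 uM fluorogenic galactopyranoside substrate; incubate 20 min at room temperature; quench at pH 10; measure fluorescence at 365/440 nm.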
# [12] = molecular target: alpha-glucosidase (Oryza sativa, rice) (UniProt Q653V4); assay: Counterscreen for Glucocerebrosidase Inhibitors: qHTS Assay for Rice alpha-Glucosidase at pH 5.0 (AID 997; active = well fitted curve in the direction sought with a large enough effect; an effect the other way counts as inactive or inconclusive;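 also: 0% = full activity with enzyme and -100% = basal without enzyme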)
# Outline: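 Endpoint fluorogenic assay at pH 5.0: compounds (0.7 nM to 77 uM) titrated against 4 nM rice enzyme and 400 uM 4-MU-alpha-glucoside for 20 min at room temperature; NaOH/glycine stop, read ex 365/em 440 nm, Hill-fitted AC50.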
# [13] = molecular target: Tyrosyl-DNA phosphodiesterase 1 (Homo sapiens) (UniProt Q9NUW8); assay: Confirmation Assay for Inhibitors of Tyrosyl-DNA Phosphodiesterase (TDP1) (AID 489007; active = well fitted curve in the direction sought with a large enough effect; an effect the other way counts as inactive or inconclusive; also: potency is read from the fitted curve at half-maximal effect; nearly all actives have a fitted effect of over 40% in size); settings: recombinant human TDP1 enzymatic activity, dose-response
# Outline: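 Loss of AlphaScreen signal reports Tdp1 cleavage of a dual-labelled DNA substrate. Conditions: 1 nM E. coli-derived enzyme, 15 nM substrate, 15 min compound preincubation, 5 min reaction, 10 min bead incubation, all at room temperature.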
# [14] = molecular target: Tumor susceptibility gene 101 protein (Homo sapiens) (UniProt Q99816); assay: qHTS Assay for Iinhibitors of HIV-1 Budding by Blocking the Interaction of PTAP/TSG101: Hit Validation (AID 651600; active = well fitted curve in the direction sought with a large enough effect; an effect the other way counts as inactive or inconclusive; also: potency is read from the fitted curve at half-maximal effect; nearly all actives have a fitted effect of over 70% in size)
# Outline: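 Tsg101 binding domain 10 uM + FITC-PTAP peptide 50 nM (final), 10 mM HEPES pH 7.5/0.15 M NaCl/0.01% Tween 20/3 mM EDTA/0.1 mM TCEP; 20 min RT; FP read, FITC filters.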
# [15] = molecular target: Cytochrome P450 2D6 (Homo sapiens) (UniProt P10635); assay: qHTS Assay for Inhibitors and Substrates of Cytochrome P450 2D6 (AID 891; active = well fitted curve in the direction sought with a large enough effect; an effect the other way counts as inactive or inconclusive;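 also: luciferin methyl ether substrate demethylated by CYP2D6 with NADPH regeneration; % is scaled to controls: 0 for no effect and ±100 for the full control effect; nearly all actives have a fitted effect of over 60% in size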)
# Outline: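 Luminescent read-out of luciferin formed by 5 nM human CYP2D6 demethylating 30 uM Luciferin-ME EGE (Km level) over 60 min at room temperature after NADPH regeneration addition. Data normalized to full inhibition by 1.43 uM quinidine.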
# [16] = molecular target: Cytochrome P450 2C19 (Homo sapiens) (UniProt P33261); assay: qHTS Assay for Inhibitors and Substrates of Cytochrome P450 2C19 (AID 899; active = well fitted curve in the direction sought with a large enough effect; an effect the other way counts as inactive or inconclusive; also: potency is read from the fitted curve at half-maximal effect; nearly all actives have a fitted effect of over 60% in size)
# Outline: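 Luminescence readout of luciferin formed from 10uM Luciferin-H EGE (KM level) by 5 nM CYP2C19 in 50mM KPO4. 60 min NADPH-driven reaction at 37C after 10 min compound preincubation; data scaled to 57uM ketoconazole inhibition.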
# Glucocorticoid receptor (Homo sapiens), sequence (P04150 whole entry, looked up, the tested form may be a part): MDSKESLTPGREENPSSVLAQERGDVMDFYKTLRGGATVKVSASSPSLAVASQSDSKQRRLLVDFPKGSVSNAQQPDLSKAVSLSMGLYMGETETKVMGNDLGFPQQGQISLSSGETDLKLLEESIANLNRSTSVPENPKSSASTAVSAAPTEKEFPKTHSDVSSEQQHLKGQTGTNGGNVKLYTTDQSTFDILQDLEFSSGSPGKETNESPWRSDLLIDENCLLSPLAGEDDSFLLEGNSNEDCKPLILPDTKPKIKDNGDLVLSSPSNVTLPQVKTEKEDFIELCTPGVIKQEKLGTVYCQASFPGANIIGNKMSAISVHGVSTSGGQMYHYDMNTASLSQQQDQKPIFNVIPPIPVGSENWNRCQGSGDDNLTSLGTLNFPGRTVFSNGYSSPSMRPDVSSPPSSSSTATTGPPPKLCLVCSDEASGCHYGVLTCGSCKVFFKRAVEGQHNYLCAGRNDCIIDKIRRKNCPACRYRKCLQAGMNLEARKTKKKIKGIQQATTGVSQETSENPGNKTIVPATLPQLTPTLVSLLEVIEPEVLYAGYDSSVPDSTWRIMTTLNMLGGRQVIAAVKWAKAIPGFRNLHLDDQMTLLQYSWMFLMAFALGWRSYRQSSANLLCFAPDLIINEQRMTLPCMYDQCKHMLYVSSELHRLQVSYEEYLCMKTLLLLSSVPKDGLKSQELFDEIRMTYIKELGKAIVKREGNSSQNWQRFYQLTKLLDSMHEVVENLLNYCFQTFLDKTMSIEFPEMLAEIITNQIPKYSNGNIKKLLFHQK
# Muscarinic acetylcholine receptor M1 (Rattus norvegicus), sequence (P08482 whole entry, looked up): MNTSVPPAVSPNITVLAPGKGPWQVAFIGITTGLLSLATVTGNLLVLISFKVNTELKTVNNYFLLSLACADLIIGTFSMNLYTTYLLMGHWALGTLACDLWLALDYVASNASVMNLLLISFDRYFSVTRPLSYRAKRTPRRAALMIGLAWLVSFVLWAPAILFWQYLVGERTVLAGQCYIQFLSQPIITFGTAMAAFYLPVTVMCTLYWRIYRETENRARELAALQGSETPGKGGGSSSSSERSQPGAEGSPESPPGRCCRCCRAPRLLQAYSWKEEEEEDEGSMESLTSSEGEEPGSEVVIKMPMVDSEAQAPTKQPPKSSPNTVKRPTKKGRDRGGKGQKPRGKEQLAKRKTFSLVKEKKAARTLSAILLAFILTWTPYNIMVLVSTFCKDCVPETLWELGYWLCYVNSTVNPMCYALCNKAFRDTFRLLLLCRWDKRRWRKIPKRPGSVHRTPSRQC
# Pyruvate kinase (Leishmania mexicana), sequence (Q27686 2-499 E452W): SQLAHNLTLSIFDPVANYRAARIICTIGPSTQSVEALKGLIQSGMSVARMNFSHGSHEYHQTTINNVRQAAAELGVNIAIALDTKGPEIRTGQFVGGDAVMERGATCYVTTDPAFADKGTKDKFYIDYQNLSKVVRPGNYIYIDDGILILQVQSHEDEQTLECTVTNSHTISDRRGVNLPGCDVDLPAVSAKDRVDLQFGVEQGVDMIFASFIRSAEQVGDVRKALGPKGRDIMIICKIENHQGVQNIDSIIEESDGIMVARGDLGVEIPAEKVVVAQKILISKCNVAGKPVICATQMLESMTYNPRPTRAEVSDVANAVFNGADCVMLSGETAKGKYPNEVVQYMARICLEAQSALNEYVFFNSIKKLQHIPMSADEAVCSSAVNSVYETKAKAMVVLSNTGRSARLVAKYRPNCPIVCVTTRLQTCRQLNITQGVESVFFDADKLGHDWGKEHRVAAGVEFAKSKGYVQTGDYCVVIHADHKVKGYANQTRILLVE
# Tyrosyl-DNA phosphodiesterase 1 (Homo sapiens), sequence (Q9NUW8 whole entry, looked up): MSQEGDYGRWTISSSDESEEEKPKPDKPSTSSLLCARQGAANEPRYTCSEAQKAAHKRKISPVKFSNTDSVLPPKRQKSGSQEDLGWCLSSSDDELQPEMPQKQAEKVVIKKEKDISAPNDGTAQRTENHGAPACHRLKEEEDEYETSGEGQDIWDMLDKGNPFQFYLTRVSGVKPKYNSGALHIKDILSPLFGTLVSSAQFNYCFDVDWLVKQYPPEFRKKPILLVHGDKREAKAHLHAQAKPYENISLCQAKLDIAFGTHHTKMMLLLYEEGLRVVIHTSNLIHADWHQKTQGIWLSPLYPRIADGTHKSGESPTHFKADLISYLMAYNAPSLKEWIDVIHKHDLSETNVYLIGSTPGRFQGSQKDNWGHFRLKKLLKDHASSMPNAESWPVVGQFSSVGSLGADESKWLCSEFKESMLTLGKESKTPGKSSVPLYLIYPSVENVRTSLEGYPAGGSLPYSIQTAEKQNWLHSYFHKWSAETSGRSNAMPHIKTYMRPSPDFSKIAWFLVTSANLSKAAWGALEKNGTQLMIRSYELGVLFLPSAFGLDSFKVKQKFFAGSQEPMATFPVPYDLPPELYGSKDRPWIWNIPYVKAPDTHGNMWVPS
# Alpha-galactosidase A (Homo sapiens), sequence (P06280 whole entry, looked up): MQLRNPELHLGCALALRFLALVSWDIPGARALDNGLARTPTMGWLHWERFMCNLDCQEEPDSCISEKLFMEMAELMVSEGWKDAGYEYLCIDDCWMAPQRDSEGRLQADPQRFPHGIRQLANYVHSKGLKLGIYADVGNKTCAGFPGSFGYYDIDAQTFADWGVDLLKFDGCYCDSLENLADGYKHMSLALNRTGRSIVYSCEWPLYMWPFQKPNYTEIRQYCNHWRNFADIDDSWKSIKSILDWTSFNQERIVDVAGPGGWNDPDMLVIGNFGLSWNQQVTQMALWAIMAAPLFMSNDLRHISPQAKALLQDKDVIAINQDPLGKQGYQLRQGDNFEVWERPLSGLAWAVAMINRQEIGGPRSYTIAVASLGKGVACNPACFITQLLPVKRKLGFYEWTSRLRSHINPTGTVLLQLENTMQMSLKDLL
# Tumor susceptibility gene 101 protein (Homo sapiens), sequence (Q99816 whole entry, looked up, the tested form may be a part): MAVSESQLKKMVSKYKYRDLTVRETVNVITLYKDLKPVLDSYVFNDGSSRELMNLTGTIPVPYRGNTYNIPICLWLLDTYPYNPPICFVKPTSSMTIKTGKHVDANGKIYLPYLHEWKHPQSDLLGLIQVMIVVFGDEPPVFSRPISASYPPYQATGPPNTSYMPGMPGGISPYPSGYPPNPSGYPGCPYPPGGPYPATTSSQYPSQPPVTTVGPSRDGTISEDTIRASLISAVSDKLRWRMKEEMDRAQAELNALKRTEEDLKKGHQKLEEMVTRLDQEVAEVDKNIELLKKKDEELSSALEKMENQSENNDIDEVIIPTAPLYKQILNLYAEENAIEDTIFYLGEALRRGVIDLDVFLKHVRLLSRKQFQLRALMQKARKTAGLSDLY
# Cytochrome P450 2C19 (Homo sapiens), sequence (P33261 whole entry, looked up): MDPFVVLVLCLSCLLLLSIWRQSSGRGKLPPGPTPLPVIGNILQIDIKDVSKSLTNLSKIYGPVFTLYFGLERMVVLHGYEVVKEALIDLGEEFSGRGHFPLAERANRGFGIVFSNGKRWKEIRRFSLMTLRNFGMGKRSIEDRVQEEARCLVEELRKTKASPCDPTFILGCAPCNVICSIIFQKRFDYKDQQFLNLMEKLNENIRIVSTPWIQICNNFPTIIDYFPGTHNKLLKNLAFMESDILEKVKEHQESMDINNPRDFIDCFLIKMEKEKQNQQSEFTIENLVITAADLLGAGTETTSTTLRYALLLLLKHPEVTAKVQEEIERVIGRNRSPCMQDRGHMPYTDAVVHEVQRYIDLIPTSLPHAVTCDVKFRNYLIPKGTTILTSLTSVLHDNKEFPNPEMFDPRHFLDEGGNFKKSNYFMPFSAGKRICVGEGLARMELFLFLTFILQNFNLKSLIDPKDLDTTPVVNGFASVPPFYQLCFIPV
# Pyruvate kinase PKM (Homo sapiens), sequence (P14618 whole entry, looked up): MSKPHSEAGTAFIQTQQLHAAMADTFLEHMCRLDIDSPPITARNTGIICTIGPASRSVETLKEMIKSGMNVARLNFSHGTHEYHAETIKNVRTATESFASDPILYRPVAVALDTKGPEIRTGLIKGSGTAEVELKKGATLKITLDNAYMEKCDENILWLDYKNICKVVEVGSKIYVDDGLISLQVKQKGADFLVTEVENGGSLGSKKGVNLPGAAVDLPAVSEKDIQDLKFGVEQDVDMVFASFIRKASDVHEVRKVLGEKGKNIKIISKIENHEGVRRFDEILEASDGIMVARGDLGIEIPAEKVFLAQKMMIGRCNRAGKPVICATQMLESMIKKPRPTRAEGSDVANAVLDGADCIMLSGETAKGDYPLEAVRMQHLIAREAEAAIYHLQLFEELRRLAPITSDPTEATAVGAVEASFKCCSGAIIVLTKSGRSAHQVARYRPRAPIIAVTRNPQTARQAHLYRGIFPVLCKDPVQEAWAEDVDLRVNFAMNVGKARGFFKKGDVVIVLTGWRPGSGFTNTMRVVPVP
# Cytochrome P450 2D6 (Homo sapiens), sequence (P10635 whole entry, looked up): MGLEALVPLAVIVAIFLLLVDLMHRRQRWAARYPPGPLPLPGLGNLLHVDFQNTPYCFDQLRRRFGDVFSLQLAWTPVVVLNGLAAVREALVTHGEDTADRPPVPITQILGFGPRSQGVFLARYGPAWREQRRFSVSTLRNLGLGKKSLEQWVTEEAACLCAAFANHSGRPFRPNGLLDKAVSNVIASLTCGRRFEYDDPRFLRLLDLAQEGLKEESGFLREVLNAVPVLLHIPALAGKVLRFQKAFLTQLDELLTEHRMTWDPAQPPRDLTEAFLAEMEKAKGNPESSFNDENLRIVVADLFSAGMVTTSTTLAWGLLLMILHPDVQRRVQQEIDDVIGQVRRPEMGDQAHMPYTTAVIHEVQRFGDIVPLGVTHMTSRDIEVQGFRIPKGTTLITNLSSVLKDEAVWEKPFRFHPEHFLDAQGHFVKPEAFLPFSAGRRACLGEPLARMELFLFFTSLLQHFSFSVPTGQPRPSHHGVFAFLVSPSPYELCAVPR
structure (smiles),measurement,setting,value
CCC1(C)Cc2c(sc3c2c(=O)n(C)c2nnc(SCc4ccc5c(c4)OCO5)n32)CO1 (stereo unspecified),"activity change, negative = inhibition",[1],11.8%
same,"activity, negative = inhibition",[2],-3.34%
same,Potency,[3],> 20.6 µM
same,activation,[4],-18.9%
NC[C@@H]1O[C@@H](O[C@H]2[C@@H](O)[C@H](O[C@@H]3[C@H](O)[C@H](N)C[C@H](N)[C@H]3O[C@@H]3O[C@@H](CO)[C@H](O)[C@H](O)[C@@H]3N)O[C@H]2CO)[C@H](N)[C@H](O)[C@@H]1O,"activity change, negative = inhibition",[1],7.75% [at 38 µM]
same,"activity, negative = inhibition",[2],-13.5% [at 38 µM]
same,Potency,[3],> 46 µM
same,Potency,[5],> 46 µM
same,Potency,[6],inactive
same,Potency,[7],inactive
same,Potency,[8],inactive
same,Potency,[9],inactive
same,outcome,[10],inactive
same,outcome,[11],inactive
same,outcome,[12],inactive
O=C1c2ccccc2-c2onc3ccc(NCc4ccco4)c1c23,"activity change, negative = inhibition",[1],-13%
same,"activity, negative = inhibition",[2],-1.03%
same,Potency,[3],> 20.6 µM
same,Potency,[13],7.08 µM (active)
same,Potency,[14],1.63 µM (active)
Clc1ccc([C@@H](c2ccccc2Cl)C(Cl)Cl)cc1,"activity change, negative = inhibition",[1],-7.25% [at 38 µM]
same,"activity, negative = inhibition",[2],2.17% [at 38 µM]
same,Potency,[3],> 46 µM
same,Potency,[5],> 46 µM
same,Potency,[15],inactive
same,Potency,[16],0.631 µM (active)
COCc1cc(=O)[nH]c(Nc2nc3ccc(C)cc3o2)n1,"activity change, negative = inhibition",[1],-0.718%
same,Potency,[3],> 20.6 µM
Oc1ccccc1-c1nc(NCc2ccco2)c2ccccc2n1,"activity change, negative = inhibition",[1],19.5%
same,Potency,[3],> 20.6 µM
CSc1nc2sc3c(c2c2nnnn12)CCCC3,"activity change, negative = inhibition",[1],19.7%
same,Potency,[3],> 20.6 µM
CC1CCN(c2oc(-c3ccccc3Cl)nc2C#N)CC1,"activity change, negative = inhibition",[1],-14%
same,Potency,[3],> 20.6 µM
CN1CCN(c2c3c(c(C#N)c4nc5ccccc5n24)CCCC3)CC1,"activity change, negative = inhibition",[1],14.7%
same,"activity, negative = inhibition",[2],5.04%
same,Potency,[3],> 20.6 µM
same,activation,[4],-2.43%
CCN1CCN(c2nc3c(C)cccn3c(=O)c2/C=C(\C#N)S(=O)(=O)c2ccc(C)cc2)CC1,"activity change, negative = inhibition",[1],6.19%
same,Potency,[3],> 20.6 µM
N#Cc1c(N)n(CCOC(=O)c2ccc(Cl)cc2)c2nc3ccccc3nc12,"activity change, negative = inhibition",[1],19.1%
same,Potency,[3],> 20.6 µM
CCOC(=O)CSc1nnc2n(Cc3ccccc3)c(=O)c3c4c(sc3n12)CCC4,"activity change, negative = inhibition",[1],-11.8%
same,Potency,[3],> 20.6 µM
CC(C)(C)C1CCC2(CC1)C(C#N)=C(SCC(=O)Nc1ccccc1)NC(=O)C2C#N (stereo unspecified),"activity change, negative = inhibition",[1],-1.12%
same,Potency,[3],> 20.6 µM
CCCc1cc(-c2nc(N)ncc2-c2ccc3c(c2)OCCCO3)c(O)cc1OC,"activity change, negative = inhibition",[1],-29.1%
same,Potency,[3],> 20.6 µM
CCCSc1nnc(NC(=O)Nc2ccc(F)cc2)s1,"activity change, negative = inhibition",[1],-11.2%
same,Potency,[3],> 20.6 µM
Cn1c(N2CCOCC2)nc2c1c(=O)n(Cc1ccc(Cl)c(Cl)c1)c(=O)n2C,"activity change, negative = inhibition",[1],-18.7%
same,Potency,[3],> 20.6 µM
CCOc1ccc(S(=O)(=O)NC(C)(C)C)cc1-c1nc2c(C(C)(C)C)nn(C)c2c(=O)[nH]1,"activity change, negative = inhibition",[1],-8.82%
same,Potency,[3],> 20.6 µM
CCOC(=O)C1=C(CSc2nc3c(cc2C#N)CN(C)CC3)OC(N)=C(C#N)C1c1ccccc1 (stereo unspecified),"activity change, negative = inhibition",[1],-2.2%
same,Potency,[3],> 20.6 µM
CCCCCCc1cc2cc(-c3nnc(-c4ccccc4O)o3)c(=O)oc2cc1O,"activity change, negative = inhibition",[1],-3.45%
same,"activity, negative = inhibition",[2],73.1% [activator] (active)
same,Potency,[4],3.16 µM (active)
CCc1nc(N2CCCC2)c(C#N)c2c1CCCC2,"activity change, negative = inhibition",[1],-16.4%
same,"activity, negative = inhibition",[2],-19.9%
same,Potency,[3],> 20.6 µM
same,activation,[4],-12%
Cc1nn(-c2ccccc2)c2c1C(c1ccc(F)cc1F)C(C#N)=C(N)O2 (stereo unspecified),"activity change, negative = inhibition",[1],4.8%
same,Potency,[3],> 20.6 µM
CN1CCc2nc(SCC(=O)Nc3ccc(Cl)cc3)c(C#N)cc2C1,"activity change, negative = inhibition",[1],5.33%
same,Potency,[3],> 20.6 µM
Oc1oc(-c2ccco2)nc1C=Nc1cccc(Cl)c1,"activity change, negative = inhibition",[1],-27%
same,Potency,[3],> 20.6 µM
CN1CCc2c(sc3c2c(=O)n(-c2ccccc2)c2nnc(SCc4ccccc4)n32)C1,"activity change, negative = inhibition",[1],-13.6%
same,Potency,[3],> 20.6 µM
C=CCOn1c(=O)c(-c2ccc(OC)cc2)[n+]([O-])c2ccccc21,"activity change, negative = inhibition",[1],-22.9%
same,Potency,[3],> 20.6 µM
CCCN(CCC)C(=O)CC(c1ccc(F)cc1)c1ccco1 (stereo unspecified),"activity change, negative = inhibition",[1],13%
same,"activity, negative = inhibition",[2],-3.11%
same,Potency,[3],> 20.6 µM
same,activation,[4],13.9%
Cc1c([C@H]2[C@@H](CC#N)C2(C)C)c2ccccc2n1C,"activity change, negative = inhibition",[1],-11.6%
same,Potency,[3],> 20.6 µM
Clc1ccccc1CSc1nnc(-c2ccco2)c(-c2ccco2)n1,"activity change, negative = inhibition",[1],10.8%
same,Potency,[3],> 20.6 µM

# Source: PubChem BioAssay (NCATS)
